The record followed here is PubChem BioAssay (EPA / NIEHS).

The source made the active and inactive calls. How the source made its calls: active means hit-call score of the fitted dose curve at least 0.9, where 1 is the maximum; inactive means score below 0.9.

Assay [1] in a line: BSK_4H_Eotaxin3: BioMAP Diversity Plus: 4H Assay for Eotaxin 3 Biomarker Activity (AID 2283000).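 On outcome: CCL26 protein level quantified by ELISA in parallel with SRB cytotoxicity check.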 The following applies: primary human endothelial cells (HUVEC); actives raise or lower the signal. The gist of the method:
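ELISA quantitation of CCL26 (Eotaxin-3) protein from chemically dosed human vascular endothelial cells at 24 h; increases and decreases both scored relative to DMSO-treated baseline.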

Read-out in assay [2]: Intercellular Adhesion Molecule 1 (ICAM1), ICAM1 (gene 3383)
The assay is described as follows: BSK_3C_ICAM1: BioMAP Diversity Plus: 3C Assay for Intercellular Adhesion Molecule 1 (ICAM1) Biomarker Activity (AID 2283003). To be noted: primary human endothelial cells (HUVEC); actives raise or lower the signal. The gist of the method: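 Chemicals are dosed onto primary human umbilical vein endothelium (3C system). After 24 h, ICAM-1 is measured by ELISA, and responses are fitted bidirectionally relative to DMSO.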

Read-out in assay [3]: Interleukin-1 alpha (IL1a), IL1A (gene 3552)
The assay is described as follows: BSK_BE3C_IL1a: BioMAP Diversity Plus: BE3C Assay for Interleukin-1 alpha (IL1a) Biomarker Activity (AID 2283016). The following applies: primary human bronchial epithelial cells; actives raise or lower the signal. The gist of the method: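 Signal from IL-1a ELISA, taken 24 h after chemical dosing of human bronchial epithelial cells, is compared with DMSO as baseline using bidirectional curve fitting.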

Read-out in assay [4]: Monocyte Chemoattractant Protein-1 (MCP1), CCL2 (gene 6347)
The assay can be described thus: BSK_3C_MCP1: BioMAP Diversity Plus: 3C Assay for Monocyte Chemoattractant Protein-1 (MCP1) Biomarker Activity (AID 2283017). To be noted: primary human endothelial cells (HUVEC); actives raise or lower the signal. The gist of the method: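 Using human vascular primary endothelium, researchers measured MCP-1 by ELISA 24 h after treatment, with DMSO serving as negative control for bidirectional fitting.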

Read-out in assay [5]: Interleukin-8 (IL8), CXCL8 (gene 3576)
The assay can be described thus: BSK_3C_IL8: BioMAP Diversity Plus: 3C Assay for Interleukin-8 (IL8) Biomarker Activity (AID 2283020). To be noted: primary human endothelial cells (HUVEC); actives raise or lower the signal. The procedure, abridged: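 Endothelial primary cells of human umbilical vein origin are dosed with chemical; after 24 h the IL-8 biomarker is measured by ELISA, and concentration–response is fitted in both directions versus DMSO.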

A short description of assay [6]: BSK_3C_SRB: Viability Assessment in the BioMAP Diversity Plus: 3C Assay (AID 2283023).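 Further: cells read 24 h after compound dosing; fitted both ways against DMSO so a hit may be signal rise or drop.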 The following applies: primary human endothelial cells (HUVEC). The procedure, abridged: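 Overt cytotoxicity is gauged in parallel confluent HUVEC cultures by SRB total-protein staining at the time of biomarker measurement, 24 h after dosing. Gain or loss of signal is fitted versus DMSO.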

Read-out in assay [7]: Pselectin, SELP (gene 6403)
The assay is described as follows: BSK_4H_Pselectin: BioMAP Diversity Plus: 4H Assay for Pselectin Biomarker Activity (AID 2283026). The following applies: primary human endothelial cells (HUVEC); actives raise or lower the signal. The procedure, abridged:
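Endothelial primary cells (human umbilical vein) are dosed, incubated 24 h, and assayed for surface P-selectin by ELISA; responses in either direction are fitted relative to the DMSO negative control.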

Assay [8] can be described thus: BSK_4H_SRB: Viability Assessment in the BioMAP Diversity Plus: 4H Assay (AID 2283027).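 Further: cells exposed to compound for 24 h before staining.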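 On AC50: curves fitted both ways versus DMSO so AC50 may be loss or gain.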 The following applies: primary human endothelial cells (HUVEC). The gist of the method:
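HUVEC, 24 h post-dose; 10% TCA fix, 0.1% SRB stain, A560 nm. Total protein = overt cytotoxicity, parallel to biomarker read. Bidirectional fit vs DMSO baseline.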

Read-out in assay [9]: Human Leukocyte Antigen - DR isotype (HLADR), HLA-DRA (gene 3122)
The assay is described as follows: BSK_BE3C_HLADR: BioMAP Diversity Plus: BE3C Assay for Human Leukocyte Antigen - DR isotype (HLADR) Biomarker Activity (AID 2283032). To be noted: primary human bronchial epithelial cells; actives raise or lower the signal. The procedure, abridged: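 Chemicals are dosed onto BE3C bronchial epithelial cultures of human origin and left 24 h. HLA-DR is then measured by ELISA, and the endpoint is fitted in both directions using DMSO as the activity baseline.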

Read-out in assay [10]: Monokine induced gamma interferon (MIG), CXCL9 (gene 4283)
The assay can be described thus: BSK_BE3C_MIG: BioMAP Diversity Plus: BE3C Assay for Monokine induced gamma interferon (MIG) Biomarker Activity (AID 2283035).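 On outcome: MIG protein measured by ELISA in BE3C cultures after 24 h of dosing.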 The following applies: primary human bronchial epithelial cells; actives raise or lower the signal. The procedure, abridged: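 Dose cells (human primary bronchial epithelial), incubate 24 h, quantify MIG by ELISA, then fit concentration–response in both directions relative to DMSO control.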

Read-out in assay [11]: Transforming growth factor beta 1 (TGFb1), TGFB1 (gene 7040)
The assay can be described thus: BSK_BE3C_TGFb1: BioMAP Diversity Plus: BE3C Assay for Transforming growth factor beta 1 (TGFb1) Biomarker Activity (AID 2283036;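 on outcome: TGF-b1 protein level measured by ELISA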). To be noted: primary human bronchial epithelial cells; actives raise or lower the signal. The procedure, abridged:
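Bronchial epithelial primary cells are treated with test chemical, then TGF-b1 is quantified by ELISA after 24 hours. Values derive from bidirectional fitting against DMSO, with cytotoxicity checked by SRB staining in parallel cultures.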

Read-out in assay [12]: urokinase plasminogen activator (uPA), PLAU (gene 5328)
The assay can be described thus: BSK_BE3C_uPA: BioMAP Diversity Plus: BE3C Assay for urokinase plasminogen activator (uPA) Biomarker Activity (AID 2283038).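 On outcome: uPA protein level quantified by ELISA in cell cultures; uPA read one day after compound addition.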 To be noted: primary human bronchial epithelial cells; actives raise or lower the signal. The gist of the method: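 Using confluent primary human lung bronchial epithelial cultures, we dosed chemicals, waited 24 h, then ran a uPA ELISA, fitting bidirectionally against DMSO.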

Read-out in assay [13]: Macrophage colony-stimulating factor (MCSF), CSF1 (gene 1435)
The assay is described as follows: BSK_CASM3C_MCSF: BioMAP Diversity Plus: CASM3C Assay for Macrophage colony-stimulating factor (MCSF) Biomarker Activity (AID 2283044).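 Further: M-CSF protein amount quantified by ELISA after 24 h exposure.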 To be noted: primary human coronary artery smooth muscle cells; actives raise or lower the signal.

Read-out in assay [14]: Low-density lipoprotein receptor (LDLR), LDLR (gene 3949)
The assay is described as follows: BSK_CASM3C_LDLR: BioMAP Diversity Plus: CASM3C Assay for Low-density lipoprotein receptor (LDLR) Biomarker Activity (AID 2283045).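 Further: LDLR protein level on the cell surface quantified by ELISA.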 To be noted: primary human coronary artery smooth muscle cells; actives raise or lower the signal.

Read-out in assay [15]: serum amyloid A (SAA), SAA1 (gene 6288)
The assay can be described thus: BSK_CASM3C_SAA: BioMAP Diversity Plus: CASM3C Assay for serum amyloid A (SAA) Biomarker Activity (AID 2283049).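 Further: SAA protein level quantified by ELISA.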 The following applies: primary human coronary artery smooth muscle cells; actives raise or lower the signal.

A short description of assay [16]: BSK_CASM3C_SRB: Viability Assessment in the BioMAP Diversity Plus: CASM3C Assay (AID 2283050).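 Further: cells exposed to compound for 24 h.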 To be noted: primary human coronary artery smooth muscle cells.
Read-out in assay [17]: Vascular cell adhesion molecule 1 (VCAM1), VCAM1 (gene 7412)
The assay can be described thus: BSK_CASM3C_VCAM1: BioMAP Diversity Plus: CASM3C Assay for Vascular cell adhesion molecule 1 (VCAM1) Biomarker Activity (AID 2283055).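 Further: VCAM-1 protein level quantified by ELISA on the cells.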 The following applies: primary human coronary artery smooth muscle cells; actives raise or lower the signal.

Read-out in assay [18]: Macrophage colony-stimulating factor (MCSF), CSF1 (gene 1435)
The assay can be described thus: BSK_hDFCGF_MCSF: BioMAP Diversity Plus: hDFCGF Assay for Macrophage colony-stimulating factor (MCSF) Biomarker Activity (AID 2283060). The following applies: primary human foreskin fibroblasts; actives raise or lower the signal. The gist of the method:
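fibroblasts (human foreskin, primary), 24 h post-dose; M-CSF by ELISA; bidirectional fit, DMSO = baseline.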

Read-out in assay [19]: Interleukin-1 alpha (IL1a), IL1A (gene 3552)
The assay is described as follows: BSK_KF3CT_IL1a: BioMAP Diversity Plus: KF3CT Assay for Interleukin-1 alpha (IL1a) Biomarker Activity (AID 2283070). To be noted: primary human keratinocytes with fibroblasts; actives raise or lower the signal. The gist of the method:
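Primary skin co-culture (keratinocytes, foreskin fibroblasts), 24 h exposure; ELISA for IL-1a; bidirectional curve fit vs DMSO.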

Read-out in assay [20]: TIMP metallopeptidase inhibitor 2 (TIMP2), TIMP2 (gene 7077)
The assay is described as follows: BSK_KF3CT_TIMP2: BioMAP Diversity Plus: KF3CT Assay for TIMP metallopeptidase inhibitor 2 (TIMP2) Biomarker Activity (AID 2283071). The following applies: primary human keratinocytes with fibroblasts; actives raise or lower the signal. The procedure, abridged:
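Chemicals were dosed onto human skin primary co-cultures of keratinocytes and foreskin fibroblasts, and TIMP-2 was measured by ELISA after 24 hours. Activity in either direction was fitted relative to DMSO.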

The AC50 is the midpoint of the concentration-response curve, whichever way the signal moves.

Consider `O=C(CCl)c1ccccc1`, for which the AC50 was 4.98 µM (active) in [1]; 7.82 µM (active) in assay [2]; 32.6 µM (active) in assay [3]; 7.4 µM (active) in [4]; 10.9 µM (active) in [5]; 20 µM (active) in assay [6]. For the same compound, the AC50 in assay [7] was 3.29 µM (active); in assay [8], 14.3 µM (active); in [9] it was 30.4 µM (active); in [10] it was 36.5 µM (active); in assay [12], 36.2 µM (active); in assay [13], 12.9 µM (active). Further, the AC50 in assay [14] is 33 µM (active); in assay [15], 14.6 µM (active); in assay [16], 12.2 µM (active); in [17], 7.45 µM (active); in assay [18] it was 5.84 µM (active); in assay [19] it was 28.4 µM (active). The AC50 in [20] was 36.4 µM (active). The outcome in assay [11] was inactive.
As to `Clc1ccc(-c2ccccc2)cc1`, the AC50 in assay [1] was 30.5 µM (active); in assay [6], 30.9 µM (active); in [7], 28.2 µM (active); in assay [8], 35.3 µM (active). For the same compound, the outcome in assay [2], in [3], in assay [4], in [5], in [9] and in [10] was inactive. Also, the outcome in assay [11], in assay [12], in assay [13], in assay [14], in assay [15] and in assay [16] was inactive. Also, the outcome in assay [17], in [18], in assay [19] and in assay [20] was inactive.
Consider `CCCOC(=O)c1ccccc1C(=O)OCCC`, for which the result in assay [1], in [2], in [3], in [5], in assay [6] and in [7] was inactive. In addition, the outcome in [8], in assay [10], in [11], in [12], in [13] and in [14] was inactive. Also, the result in assay [15], in [16], in assay [17], in assay [18], in assay [19] and in assay [20] was inactive. The AC50 in [4] was 20 µM (active); in assay [9], 0.274 µM (active).
On to `CCC(C)c1cc([N+](=O)[O-])cc([N+](=O)[O-])c1OC(=O)C=C(C)C` (stereo not given), for which the AC50 in assay [1] is 6.83 µM (active); in assay [2], 30.4 µM (active); in assay [3] it was 20.9 µM (active); in assay [4], 12.8 µM (active); in assay [5], 0.00641 µM (active); in [6], 12.9 µM (active). Further, the AC50 was 7.89 µM (active) in assay [7]; 20 µM (active) in assay [8]; 11.8 µM (active) in assay [9]; 35.1 µM (active) in assay [10]; 3.97 µM (active) in assay [11]; 31.9 µM (active) in assay [12]. For the same compound, the AC50 is 30.7 µM (active) in assay [13]; 31.2 µM (active) in [14]; 20 µM (active) in assay [15]; 30.3 µM (active) in assay [16]; 20.5 µM (active) in assay [17]; 6.13 µM (active) in assay [18]. The AC50 is 22.8 µM (active) in assay [19] and 21.1 µM (active) in assay [20].
Regarding `O=P1(NCCCl)OCCCN1CCCl` (stereo not given), the result in assay [1], in assay [2], in assay [3], in assay [4], in assay [5] and in [6] was inactive. In addition, the result in [7], in assay [8], in [9], in [10], in assay [11] and in [12] was inactive. Besides, the outcome in [13], in assay [14], in [15], in assay [16], in assay [17] and in [18] was inactive. Moreover, the result in assay [19] and in assay [20] was inactive.
